Screens deposited in PubChem BioAssay by National Center for Advancing Translational Sciences (NCATS).
Shown are actives, neighbours in structure and some others; about 1.1% of the full set was active somewhere.
Giardia FBPA inh: blocks Giardia fructose-bisphosphate aldolase activity. A8B2U2. purified Giardia FBPA. Potency, µM (top dose mostly 59.6 µM), inactives show at the highest dose activity, negative = inhibition, most hits filed as inhibitors. hit rate 0.71% among 290,000; note: % is set by controls: 0 for no effect and ±100 for the full control effect; nearly all actives have a fitted effect of over 55% in size
Target sequence (A8B2U2 whole entry, looked up): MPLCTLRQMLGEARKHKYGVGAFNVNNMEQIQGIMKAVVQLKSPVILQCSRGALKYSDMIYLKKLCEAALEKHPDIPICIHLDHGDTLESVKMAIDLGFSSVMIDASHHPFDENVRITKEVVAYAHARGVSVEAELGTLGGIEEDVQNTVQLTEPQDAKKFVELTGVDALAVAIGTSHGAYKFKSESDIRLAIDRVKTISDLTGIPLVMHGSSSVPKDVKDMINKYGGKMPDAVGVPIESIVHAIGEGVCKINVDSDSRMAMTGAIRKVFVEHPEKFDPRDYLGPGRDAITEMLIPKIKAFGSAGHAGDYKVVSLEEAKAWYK
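40 nM FBPA preincubated 10 min at RT with compound (up to 57.5 uM final), then substrate plus GAPDH/TPI/NAD/arsenate coupling and diaphorase/resazurin added. Fluorescence read after 20 min at RT, 525/598 nm.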
SARS PLpro yeast: SARS-CoV PLP inhibition in yeast; S. cerevisiae expressing SARS-CoV PLpro, growth rescue; Potency, µM (highest dose often 32.9 µM), inactives show top-dose activity, positive = growth rescue, usual class: activators; hit rate 0.19% among 330,000; calls by dose curve; note: 0% is about no effect; nearly all actives have a fitted effect of over 55% in size
AmpC inh detg: AmpC beta-lactamase inhibition with detergent present. hit rate 0.041% among 370,000. Potency, µM (doses to about 114 µM), without a hit: at the top dose activity change, negative = inhibition, hits mostly inhibitors. AmpC hydrolysis of nitrocefin, absorbance 480 nm, 0.01% Triton. P00811;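 note: 0% = no-compound wells and -100% = no-enzyme wells; nearly all actives have a fitted effect of over 25% in size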
Target sequence (P00811 whole entry, looked up): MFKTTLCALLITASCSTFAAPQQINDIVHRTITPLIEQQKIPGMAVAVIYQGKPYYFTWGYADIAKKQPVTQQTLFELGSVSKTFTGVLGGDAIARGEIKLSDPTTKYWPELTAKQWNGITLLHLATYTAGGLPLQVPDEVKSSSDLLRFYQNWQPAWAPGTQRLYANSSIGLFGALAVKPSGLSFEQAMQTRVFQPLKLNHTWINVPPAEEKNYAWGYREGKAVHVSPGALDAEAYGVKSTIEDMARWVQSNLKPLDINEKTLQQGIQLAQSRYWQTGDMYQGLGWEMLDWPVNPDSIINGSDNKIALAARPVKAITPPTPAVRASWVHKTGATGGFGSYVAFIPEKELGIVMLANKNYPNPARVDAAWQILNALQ
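AmpC (5.3 nM in the dispensed reagent) in 20 mM phosphate pH 7.0 with 0.01% (detergent screen) or 0.0001% Triton X-100 was preincubated with compounds for 15 min at room temperature. Nitrocefin was then added from an 800 uM solution, and hydrolysis was followed at 480 nm.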
AmpC inh no detg: inhibitors of E. coli AmpC beta-lactamase without detergent; P00811; AmpC nitrocefin hydrolysis, absorbance 480 nm, 0.0001% Triton; Potency, µM (series often up to 57.1 µM), for inactives: at the top dose activity change, negative = inhibition, usual class: inhibitors; hit rate 0.52% among 330,000; AID 485341;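 note: plate controls were no compound for no effect and no enzyme for full effect; nearly all actives have a fitted effect of over 20% in size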
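AmpC (5.3 nM in the dispensed reagent) in 20 mM phosphate pH 7.0 with 0.01% (detergent screen) or 0.0001% Triton X-100 was preincubated with compounds for 15 min at room temperature. Nitrocefin was then added from an 800 uM solution, and hydrolysis was followed at 480 nm.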
Numbers without * were called inactive; ? = inconclusive; / = not tested or not shown; [ ] = another dose, or the depositor's remark. Unless noted, calls come from the whole dose curve; as a rule, active = well fitted curve in the direction sought with a large enough effect; inconclusive = small, poorly fitted or top-dose-only effect, or another doubt; inactive = no such curve, though single readings can be large; an effect the other way counts as inactive or inconclusive. Potency is the fitted concentration of half-maximal effect.

SMILES	Giardia FBPA inh	SARS PLpro yeast	AmpC inh detg	AmpC inh no detg
C/C(Cn1nnc([N+](=O)[O-])n1)=N\NC(=O)c1ccncc1	19.9µM*	3.6%	-5.1%	-12.6%
O=S(=O)(Nc1ccc2nc(-c3ccc(Br)o3)[nH]c2c1)c1ccccc1	-20.7%	4.2%	-2.5%	25.1µM*
Cc1cccc2c1-c1sc(C(=O)N3CCN(c4ccccc4)CC3)cc1CO2	/	/	19.3%	/
CCc1ccccc1NC(=O)CN1C(=O)CCSc2ccc(S(=O)(=O)N3CCCC3)cc21	/	/	-8.0%	/
CC[Si](CC)(CC)O[C@H]([C@@H](C)COCOC)[C@@H](C)COCc1ccc(OC)cc1	2.9%	/	/	/
O=C(COC(=O)/C=C/c1cccs1)Nc1nc(-c2cccc(Br)c2)cs1	6.9%	-0.5%	-1.7%	6.31µM*
CCC1CCCCN1C(=O)CSc1nc(-c2ccc(OC)cc2)cc(C(F)(F)F)n1 (configuration not stated)	/	/	21.0%	/
COc1ccc(/C=C(/CC(=O)NCc2ccc(Cl)cc2)c2nc3ccccc3s2)cc1	10.2%	-26.3%	3.3%	17.8µM*
CCCCc1cc(=O)oc2cc(C)c(CN3CCCC3)c(O)c12	-20.3%	0.1%	-14.4%	15.8µM*
CC1CC=CC2C1C(=O)N(Cc1ccccc1)C2c1ccc(F)c(-c2ccc(N(C)C)cc2)c1 (configuration not stated)	-0.1%	/	/	/
COC(=O)C1=C(C(=O)OC)[C@@H]2N(C)c3ccc(OC)cc3[C@@]23C[C@@H](C(=O)OC)N(S(=O)(=O)c2ccc4c(c2)OCCN4C)C3=N1	-3.9%[12.9 µM]	/	/	/
COc1ccc(S(=O)(=O)Nc2cc(Sc3ncn[nH]3)c(O)c3ccccc23)cc1	0.561µM*	-46.2%	-5.3%	-27.6%
CCN1CCN(C(=O)CS(=O)(=O)Cc2nc(-c3ccc(C)cc3)oc2C)CC1	3.8%	-1.5%	-16.4%	10µM*
COC(=O)C[C@H]1c2ccccc2C2=C(C[C@@H](C)[C@H]3C(=O)NC(=O)[C@@H]23)N1C(=O)OC	5.7%[12.9 µM]	/	/	/
Cc1ccc(NC(=S)N/N=C2/CCCCc3ccccc32)cc1	7.2%	-2.9%	-11.4%	?
CCCC(=O)Nc1ccc2c(c1)C(=O)NC2=O	-6.5%	-2.7%	-16.3%	44.7µM*
O=C(Nc1cc(Sc2nc3ccccc3s2)cc([N+](=O)[O-])c1)c1ccccc1	-5.3%	12.7%	-13.9%	12.6µM*
COc1ccc2c3c1OC1C(O)C=CC4C(C2)[N+](C)(C)CCC341 (configuration not stated)	-27.8%	-0.8%	39.8µM*	?
Cc1ccc(-c2nc(CS(=O)(=O)CC(=O)N3CC(C)CC(C)C3)c(C)o2)cc1 (configuration not stated)	3.3%	-7.1%	-3.1%	39.8µM*
C/C(Cn1nnc([N+](=O)[O-])n1)=N\NC(=O)c1ccc(C)cc1	?	-2.9%	?	-17.7%
Cc1ccccc1NC(=O)C1CCCN(S(=O)(=O)c2cccc3cccnc23)C1 (configuration not stated)	4.5%	2.9%	?	5.01µM*
O=C(CCl)Nc1ccccc1Sc1ccccc1	-10.8%	12.6µM*	-6.7%	-17.7%
COC(=O)c1sccc1NC(=O)Nc1ccc(Cl)c(Cl)c1	0.7%	-11.5%	3.3%	0.159µM*
C/C(=N\NP(=S)(c1ccccc1)c1ccccc1)c1ccc(O)cc1O	-17.5%	-2.0%	8.5%	15.8µM*
COC(=O)N1C2CC3(C)CC(=O)CC1(C)C3c1ccccc12 (configuration not stated)	4.4%[12.9 µM]	/	/	/
SMILES	Giardia FBPA inh	SARS PLpro yeast	AmpC inh detg	AmpC inh no detg
C=C1c2ccccc2O[C@H](C(=O)OCC)[C@@H]1C1CCCCC1 (tested in a mixture with another compound)	-1.8%[89.2 µM]	/	/	/
S=C(Nc1ccc(Nc2ccccc2)cc1)Nc1ccccn1	-3.5%	-2.4%	6.2%	-23.6%
O=C(N/N=C/c1ccc(O)c(O)c1)c1cccc(S(=O)(=O)N2CCCCC2)c1	-17.4%	8.4%	3.6%	14.1µM*
COc1cccc(-c2ccc3ncnc(NCc4cccc(C)c4)c3c2)c1	/	?	?	-8.7%
O=C1C2C3C=CC(CC3)C2C(=O)N1/N=C/c1ccccc1O (configuration not stated)	-2.7%	5.62µM*	4.4%	-33.7%
COc1ccc(NC(=O)c2cc(-c3cc(C)cc(C)c3O)n[nH]2)cc1Cl	-1.0%	-11.8%	-0.5%	11.2µM*
Cc1ccccc1NC(=O)CCN1CCN(C)CC1	12.7%	3.4%	?	-6.6%
Cc1c(C(=O)N2CCC(C)CC2)c(S(=O)(=O)N2CCN(c3ccc(Cl)cc3)CC2)c(C)n1C	/	/	-2.0%	/
CNC(=O)CSc1nnc(NC(=O)Nc2ccccc2)s1	/	/	8.4%	/
CS(=O)(=O)Nc1ccc(C2=NN(C(=O)C3CCCCC3)C(c3cccs3)C2)cc1 (configuration not stated)	-1.6%	2.5%	-14.7%	7.08µM*
Cc1nc(NC(=O)c2ccccc2)sc1-c1csc(Nc2cccc(Cl)c2)n1	-13.4%	-2.5%	-11.7%	14.1µM*
CCCCCCCc1cc2c(cn1)=C(OC)C(C)(OC(C)=O)C(=O)C=2Cl (configuration not stated)	-6.5%	/	/	/
Cc1cc(C)c(S(=O)(=O)Nc2cc(SCC(=O)O)c(O)c3ccccc23)cc1C	3.97µM*	-6.4%	-11.7%	-45.5%
COc1cccc(/C=N/N2CCOCC2)c1O	2.6%	-0.7%	-4.1%	-9.5%
CN(Cc1ccccc1)C(=O)CCS(=O)(=O)c1ccc2c(c1)n(C)c(=O)c(=O)n2C	6.5%	7.6%	?	0.501µM*
CCC(=O)CC	14.1µM*	/	/	/
CN(C)CCCOc1c2ccccc2n(Cc2ccccc2)[n+]1[O-]	-6.5%	/	/	/
CCCCCCCCn1cnc2c(N)c(C)c(C)cc21	-1.8%	-4.4%	?	84.7%
